Sampled rows, rich in hits. Any-hit rate of the full collection: about 2.4%.
ANO1 block: inhibitors of mouse TMEM16A calcium-activated chloride channel | Q8BHY3 | HEK293 TMEM16A/YFP iodide influx fluorescence, ionomycin | normalized B-score (activity score, 25-100; higher = stronger inhibition) at 10 µM | actives 1.2% (n = 310,000);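 active = ratio plate-corrected score three or more library SD toward inhibition, starting fluorescence score within five deviations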;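 also: score derived from kinetic fluorescence span divided by baseline fluorescence per well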
Target sequence (Q8BHY3 whole entry, looked up): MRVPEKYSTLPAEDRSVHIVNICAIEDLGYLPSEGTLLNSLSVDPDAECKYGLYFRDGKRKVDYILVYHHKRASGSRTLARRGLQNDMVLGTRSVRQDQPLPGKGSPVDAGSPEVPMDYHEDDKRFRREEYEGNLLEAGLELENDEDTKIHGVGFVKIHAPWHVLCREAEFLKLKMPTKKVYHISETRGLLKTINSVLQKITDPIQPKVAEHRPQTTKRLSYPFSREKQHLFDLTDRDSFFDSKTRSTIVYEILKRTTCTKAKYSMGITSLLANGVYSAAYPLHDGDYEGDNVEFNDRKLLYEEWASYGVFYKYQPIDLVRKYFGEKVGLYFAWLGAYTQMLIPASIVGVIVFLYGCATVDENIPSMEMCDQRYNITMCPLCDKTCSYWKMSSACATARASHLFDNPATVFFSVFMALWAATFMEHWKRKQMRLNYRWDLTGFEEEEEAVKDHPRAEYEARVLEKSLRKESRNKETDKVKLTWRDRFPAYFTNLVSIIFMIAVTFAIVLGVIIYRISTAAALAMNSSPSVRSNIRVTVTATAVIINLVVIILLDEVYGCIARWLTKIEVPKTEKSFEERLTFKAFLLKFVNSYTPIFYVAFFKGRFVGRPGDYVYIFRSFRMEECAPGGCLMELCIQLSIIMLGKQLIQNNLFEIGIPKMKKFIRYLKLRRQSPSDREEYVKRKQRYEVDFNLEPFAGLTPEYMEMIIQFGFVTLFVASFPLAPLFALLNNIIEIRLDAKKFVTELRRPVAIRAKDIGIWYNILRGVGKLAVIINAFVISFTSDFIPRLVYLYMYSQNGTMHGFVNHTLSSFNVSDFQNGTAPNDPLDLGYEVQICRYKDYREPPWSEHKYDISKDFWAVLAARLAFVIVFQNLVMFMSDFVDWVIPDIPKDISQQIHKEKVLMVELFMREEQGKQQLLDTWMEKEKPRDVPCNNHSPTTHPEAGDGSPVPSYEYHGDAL
RTF Ca sens inh: cardiac RTF calcium desensitization | P19429+P45379 | IANBD-labeled cardiac RTF, Ca2+ fluorescence | inhibition, % at 7.15 µM | actives 0.12% (n = 340,000) | AID 493244;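 active = inhibition above the mean inhibition of all tested compounds plus 3 SD, cut at about 17% in these data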;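 also: assay run at fixed EC70 calcium of 1.6 mM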
CRFBP-R2 block: CRF-BP/CRF-R2 complex antagonism | actives 0.59% (n = 350,000) | inhibition, % at 11.8 µM | HEK293 CRF-R2/CRF-BP, CRF-induced calcium fluorescence | AID 588475;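 active = inhibition of the ligand-induced calcium signal above about 50% at the single tested concentration, limit read from the data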
TMEM16A act: activators or potentiators of mouse TMEM16A chloride channel; B-score at 10 µM; HEK293 TMEM16A/YFP-H148Q/I152L, iodide quench fluorescence; active compounds read low; AID 623877; Q8BHY3; actives 0.3% (n = 340,000);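 active = fluorescence-ratio B-score plate-corrected deviation score at least 3 library SD below zero, with starting fluorescence score within 5 deviations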;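 also: channel opened by trigger with iodide after compound preincubation; score built on the fluorescence ratio of max minus min over baseline; more negative score means more quench and so TMEM16A activation or potentiation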
RTF Ca sens act: increases calcium sensitivity of human cardiac regulated thin filaments; P19429+P45379; IANBD-labeled TnC RTF fluorescence at EC20 calcium; 0% EC20 calcium, 100% full calcium; activation, % at 7.2 µM; actives 0.24% (n = 340,000);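 active = activation above the mean over all tested compounds plus 3 SD, cut at about 30% in these data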;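 also: rise in fluorescence read as greater calcium sensitivity of cardiac thin filaments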
CRFR2-BP ag: CRF-BP/CRF-R2 complex agonism | activation, % at 13.2 µM | actives 0.46% (n = 350,000) | HEK293 CRF-R2/CRF-BP, calcium dye fluorescence (FLIPR); percent of saturating CRF peptide response;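 active = activation of at least 50%, plus an integration ratio under a set limit after plate pattern correction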
Hits are given with their value; n = inactive; x = no result given.

SMILES	ANO1 block	RTF Ca sens inh	CRFBP-R2 block	TMEM16A act	RTF Ca sens act	CRFR2-BP ag
O=C(CS(=O)(=O)c1ccccc1)Nc1nc(-c2ccccc2)cs1	n	n	n	n	n	n
Cc1ccccc1COc1ccc(/C(O)=C2/C(=O)C(=O)N(CCCn3ccnc3)C2c2ccco2)cc1 (stereo not drawn)	n	n	54	n	n	n
O=C(COc1cccc(Cl)c1)NNC(=S)Nc1ccccc1	n	n	n	n	n	n
Nc1ccc(S(N)(=O)=O)cc1N	n	n	n	n	30	n
CC(=O)NC(Cc1ccccc1F)C(=O)NC1CCN(C(=O)NCc2ccccc2)CC1 (stereo not drawn)	n	n	n	n	n	n
Cc1ccc(C(=O)NC(=S)NNC(=O)c2ccccc2)cc1	n	n	n	n	n	121
CC1=C(C(=O)N(C)C)CC(CC(=O)NCCCCc2ccccc2)C(=O)N1CCCN1CCCC1=O (stereo not drawn)	x	x	n	x	x	n
C/C(=N\OCC(=O)NC12CC3CC(CC(C3)C1)C2)c1cc2ccccc2o1	n	n	n	n	n	n
Cc1cn(CC(=O)N2CCN(c3ccccn3)CC2)c(=O)[nH]c1=O	x	n	95.6	x	n	n
CSc1ccccc1NC(=O)CO/N=C(\C)c1cc2ccccc2o1	25	n	n	n	n	n
Cc1cc(C)nc(SCC(=O)NC(=O)c2ccccc2O)n1	x	n	n	n	39	n
CC(C)N1CC=C2C(C#N)=C(N)C(C#N)(C#N)C(c3ccccc3)C2C1 (stereo not drawn)	n	n	n	n	46.0	89.5
Nc1ccc(N=Nc2ccccc2)cc1[N+](=O)[O-]	x	n	62.7	n	n	n
CC(=O)c1ccc(NC(=S)NC(=O)Cc2ccc(Cl)cc2)cc1	n	n	n	n	n	75
CC(=O)c1ccc(N2CCN(C(=O)Nc3ccc(F)cc3)CC2)cc1	n	n	x	n	n	x
O=C1CCN(c2ncccc2[N+](=O)[O-])CC1	n	n	n	-4.9	n	n
Cc1ccc(SCC(=O)NCCc2ccc(F)cc2)cc1	n	n	n	n	n	n
O=c1[nH]c(-c2ccccc2)c(-c2ccccc2)o1	n	n	n	n	n	n
COc1cc[n+]([O-])cc1[N+](=O)[O-]	x	n	n	n	n	n
CCOC(=O)c1cnc2cc(-c3ccc(Br)cc3)nn2c1C	n	n	n	n	n	n
Cc1cccc(CCN2CCN=C2Nc2ccccc2)c1	n	n	n	n	n	56
CCC(c1ccc(O)cc1)C(CC)c1ccc(O)cc1 (stereo not drawn)	n	n	n	n	n	n
O=c1cc(CN2CCCc3ccccc32)nc2sccn12	n	n	n	-11	62	n
O=C(COC(=O)C1CCCN1C(=O)c1cccs1)Nc1ccc2c(c1)OCO2 (stereo not drawn)	n	n	n	-20	n	n
COCCNC(=S)N1CCc2cc(OC)c(OC)cc2C1COc1cc(C)cc(C)c1 (stereo not drawn)	n	n	86	n	n	n
SMILES	ANO1 block	RTF Ca sens inh	CRFBP-R2 block	TMEM16A act	RTF Ca sens act	CRFR2-BP ag
CC(=O)Nc1ccc(NC(=O)CSc2ccc(-c3ccc4c(c3)OCO4)nn2)cc1	n	n	n	n	n	n
CCCCCCCNC(=O)c1ccc(N2CCC3(CC2)OCCO3)c([N+](=O)[O-])c1	100	n	n	n	n	n
Cc1cccc(NC(=O)C2CCN(S(=O)(=O)c3c(C)c(C)cc(C)c3C)CC2)n1	100	n	n	n	n	n
O=C(NCCc1c[nH]c2ccccc12)C(F)(F)F	n	n	n	n	n	n
Cc1ccc(SCC(=O)OCC(=O)N(CC(C)C)c2c(N)n(Cc3ccccc3)c(=O)[nH]c2=O)cc1C	n	n	n	n	n	n
O=C(NCc1ccco1)c1cccc2c1C(=O)c1ccc(/C=C/c3ccccc3)cc1S2(=O)=O	x	n	n	n	n	n
COc1ccc(N(C)S(=O)(=O)c2cccc(C(=O)NCC3CCCCC3)c2)cc1	x	n	n	-36.9	n	n
O=C(Cn1c2ccccc2c2nc3n(c(=O)c21)CCCS3)Nc1ccccc1	n	n	n	n	n	n
CC1(C)c2ccccc2N2CC(=O)N(CC(N)=O)C21C (stereo not drawn)	n	n	n	n	40	n
COc1ccc(NC(=O)CN2CCN(c3c(C)cccc3C)CC2)cc1	n	n	n	n	n	n
